Bioassay records from PubChem.
Hits are enriched below; roughly 11% of the tested compounds scored in any of these assays.
Tau fluor cs – counter-screen for tau fibril formation inhibitors | tau K18 P301L Alexa594 fluorescence, heparin fibrillization | Potency, µM (top dose mostly 57.7 µM) | 280,000 compounds, 0.93% hits | AID 1463; note: nearly all actives have a fitted effect of over 55% in size
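Human tau K18 P301L (15 uM unlabeled, 0.24 uM Alexa 594-labeled) in 100 mM sodium acetate pH 7 with 20 uM heparin, 6 hr at 37 C. ThT 30 uM added, 1 hr ambient; Alexa 594 FP and total fluorescence read at 555/632 nm.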
Tau fibril ThT – tau fibrillization inhibition (ThT binding) | 270,000 compounds, 2.1% hits | Potency, µM (highest dose often 57.4 µM), usual class: inhibitors | recombinant tau K18 P301L (four-repeat tau fragment), heparin-induced fibrillization, ThT fluorescence; note: nearly all actives have a fitted effect of over 55% in size
Target sequence (P10636 561-689 P618L limits assumed): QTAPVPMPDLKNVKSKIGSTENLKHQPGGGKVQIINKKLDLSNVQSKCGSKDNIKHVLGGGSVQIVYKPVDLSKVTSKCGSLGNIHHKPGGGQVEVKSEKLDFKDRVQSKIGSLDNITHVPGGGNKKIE
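Tau K18 P301L fragment (15 uM unlabeled plus 0.24 uM Alexa 594-labeled) in 100 mM sodium acetate pH 7 with compound, fibrillization induced by 20 uM heparin for 6 hr at 37 C. Thioflavin T (30 uM) added, fluorescence read after 1 hr (ex 450, em 510 nm).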
FBPA coupling cs – inhibits coupling enzyme system, counter-screen for aldolase hits; AID 2472; 290,000 compounds, 0.67% hits; coupling enzyme system counterscreen, AmpLite Red fluorescence; activity change, negative = inhibition, % at 58.2 µM, hits read low; in the data active = activity change below about -30%
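First, compound is pin-transferred into glyceraldehyde-3-phosphate coupling-enzyme reagent at 57.5 uM final and held 10 min at RT. Next, substrate, coupling system and AmpLite Red are added. After 20 min RT, fluorescence (525/598 nm) is read.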
Tau fibril FP – blocks human tau fibril formation measured by polarization; 280,000 compounds, 0.39% hits; K18 P301L tau heparin fibrillization, Alexa594 FP, 6 h; AID 1468; Potency, µM (doses to about 57.7 µM), most hits filed as inhibitors; P10636; note: nearly all actives have a fitted effect of over 55% in size
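FP of Alexa 594-tau after heparin (20 uM) induction. Substrate: human K18 P301L, 15 uM unlabeled, 0.24 uM labeled. Buffer 100 mM sodium acetate pH 7. 6 hr, 37 C.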
G9a block – inhibitors of human histone lysine methyltransferase G9a; Q96KQ7; G9a H3K9 monomethylation, AlphaScreen, 2 h; Potency, µM (highest dose often 102 µM), hits mostly inhibitors; 350,000 compounds, 8.8% hits; AID 504332; note: nearly all actives have a fitted effect of over 75% in size
Target sequence (Q96KQ7 913-1193 limits assumed): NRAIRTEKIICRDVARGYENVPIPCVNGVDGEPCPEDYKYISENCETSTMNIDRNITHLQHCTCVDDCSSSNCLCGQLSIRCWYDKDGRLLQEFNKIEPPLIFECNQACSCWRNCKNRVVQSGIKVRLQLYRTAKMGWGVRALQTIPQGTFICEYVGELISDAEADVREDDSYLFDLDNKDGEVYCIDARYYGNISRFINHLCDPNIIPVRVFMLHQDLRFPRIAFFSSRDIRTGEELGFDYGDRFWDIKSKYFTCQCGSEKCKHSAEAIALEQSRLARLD
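Step 1: enzyme (final 20 nM) with compound, 15 min RT. Step 2: substrate peptide 500 nM and SAM 20 uM, 2 h RT. Step 3: anti-H3K9me1 antibody and AlphaScreen beads, 10 min, then plate read.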
Sfp PPTase inh – Sfp phosphopantetheinyl transferase inhibition. Q9F4F7. Biochemical Sfp PPTase activity, qHTS. Potency, µM, most hits filed as inhibitors. 310,000 compounds, 3.5% hits;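 note: the enzyme is Sfp with the accession as filed and its product quenches rhodamine fluorescence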
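Step 1, compound plus 15 nM Sfp-PPTase, 15 min, room temperature. Step 2, add rhodamine-CoA (5 uM) and BHQ-2-YbbR (12.5 uM). Step 3, read 525/598 nm fluorescence at 0 and 30 min.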
A number is an active result; i = inactive; ? = inconclusive; nt = no result shown; ! = not confirmed by another sample; [ ] = another dose, or the depositor's remark. Unless noted, calls come from the whole dose curve; as a rule, active = well fitted curve in the direction sought with a large enough effect; inconclusive = small, poorly fitted or top-dose-only effect, or another doubt; inactive = no such curve, though single readings can be large; an effect the other way counts as inactive or inconclusive.

SMILES	Tau fluor cs	Tau fibril ThT	FBPA coupling cs	Tau fibril FP	G9a block	Sfp PPTase inh
c1csc(C2(N3CCCCC3)CCCCC2)c1	nt	nt	nt	nt	i[12.7 µM]	i
COc1ccc(NC(=S)NC(NC(=O)CF)C(Cl)(Cl)Cl)cc1[N+](=O)[O-] (configuration not stated)	i	?	i	i	22µM	i
O=C(COc1ccc2ccccc2c1)N1CCN(CC2CC3C=CC2C3)CC1 (configuration not stated)	i	i	i	i	22µM	?
CC(C)NC(=O)N1CCCC2(CCN(C(=O)Oc3ccccc3)CC2)C1	nt	nt	i	nt	i[12.7 µM]	i
COc1ccc(Nc2cc(C)c3cc(NC(=O)c4ccccc4Cl)ccc3n2)cc1	8.9µM[quencher]	4µM	nt	?	?	nt
CN1C(=O)C(C2(C#N)CCCCC2)C(=O)N(C)C1=O	i	i	i	i	50µM	i
COc1ccccc1CN1CCN(C(=O)COc2cccc(C)c2)CC1	i	?	i	i	?	i
Cc1cc2c(cc1C)-n1c(-c3ccccc3)c3c(=O)n(C)c(=O)n(C)c3c1C(c1ccco1)N2 (configuration not stated)	i	?	nt	i	i	nt
CC(C)(C)c1ccc(C(=O)NC(=S)Nn2cnnc2)cc1	i	i	i	i	31.6µM	?
COc1ccccc1CN1CC[C@@]2(CCCN(C(=O)Oc3ccccc3)C2)C1	nt	nt	i	nt	i[12.7 µM]	i
O=C(CCN1CCN(c2ccccc2)CC1)c1ccc(Br)cc1	nt	nt	i	nt	20µM	i
Cc1ccc(N)c(C)c1	nt	nt	nt	nt	i[0.501 µM]	nt
O=C1NC(=O)N(Cc2ccc(F)cc2)C(=O)/C1=C\C=C\c1ccco1	nt	nt	i	nt	39.8µM	?
O=c1c2ccccc2nc(/C=C/c2ccc(O)c(O)c2)n1-c1ccccc1	nt	nt	i	nt	7.9µM	i
CN(CCc1nnc(N)s1)[N+](=O)[O-]	i	i	i	i	22µM	i
CCc1c(C)nc(N)nc1N1N=C1SC(C(C)=O)C(C)=O	i	17.8µM	i	?	nt	?
C[C@H](CCC(=O)O)C[C@H](C)C[C@H](C)C(=O)/C=C(\O)[C@H](C)C[C@H](C)C/C=C/[C@@H](C)[C@@H](O)[C@@H](C)[C@@H](O)C[C@@H]1CC[C@@](C)([C@H]2CC[C@@](C)([C@@H](C)O)O2)O1	?	?	i	i	i	i
c1cnc(N2CCNCC2)nc1	i	i	i	i	18µM	i
Cn1cc(C(=O)c2ccccc2)c2ccccc21	i	i	i	i	i	i
O=c1c2ccccc2nc(/C=C/c2ccccc2)n1-c1ccc(O)cc1	nt	nt	i	nt	i	i
CCN(CC)CCOc1ccccc1C(=O)CCc1ccccc1	nt	nt	nt	nt	?	i
C[C@H](CCC(=O)O)[C@H]1CC[C@@H]2[C@H]3CC[C@H]4C[C@@H](O)CC[C@@]4(C)[C@H]3CC[C@]21C	nt	nt	i	nt	i[21.5 µM]	i
O=C1NC(=O)N(c2ccc3c(c2)OCO3)C(=O)/C1=C\c1ccc(N2CCCCC2)o1	i	?	i	i	i	i
O=c1[nH]sc2cc(F)ccc12	i	11µM	i	28µM	1.6µM	3.2µM
CC(C)C[C@H](NC(=O)[C@H](Cc1ccccc1)NC(=O)CNC(=O)[C@H](CS)N(C(=O)[C@@H](N)Cc1ccc(O)cc1)C(C)(C)C)C(=O)N([C@H](C(=O)O)[C@H](C)O)C(C)(C)C	i	i	nt	i	i	i
SMILES	Tau fluor cs	Tau fibril ThT	FBPA coupling cs	Tau fibril FP	G9a block	Sfp PPTase inh
CCc1ccc(-n2c(O)c(/C=N/NC(=O)c3ccncc3)c(=O)[nH]c2=O)cc1	i	i	i	?	i	i
Cc1ccc(NP(=O)(c2ccccc2)c2nc3ccccc3s2)cc1 (configuration not stated)	i	i	i	i	25.1µM	i
COC(=O)C1=CO[C@@H](C)[C@@H]2CN3CC[C@]4(C(=O)Nc5c4ccc(OC)c5OC)[C@H]3C[C@H]12	i	i	i	i	nt	i
C=C1CC[C@H](O)C/C1=C/C=C1\CCC[C@]2(C)[C@@H]([C@H](C)CCCC(C)C)CC[C@@H]12	i	22.4µM	i	?	15.8µM!	i
O=c1cccc2n1CC1CC2CN(Cc2c(Cl)cccc2Cl)C1 (configuration not stated)	i	i	i	i	35.5µM	i
COc1ccc(CNC(=O)Cn2c(=O)oc3cc(S(=O)(=O)N4CCCC4)ccc32)cc1	i	i	nt	i	i	i
CC(n1cc(C[C@H](N)C(=O)O)c2ccccc21)n1cc(C[C@H](N)C(=O)O)c2ccccc21	i	?	nt	?	i	28.2µM
Cc1ccc(Cl)c(O)c1	nt	nt	nt	nt	i	i
COC(=O)c1ccccc1N=Cc1c(O)[nH]c(=S)[nH]c1=O	i	i	i	i	?	i
Cn1c(O)c(N=Nc2cccc(S(=O)(=O)N3CCOCC3)c2)c(=O)n(C)c1=O	i	i	i	i	i	i
COc1ccc(OCC(=O)N2CCN(Cc3cccc(OC)c3OC)CC2)cc1	i	i	nt	i	2µM	nt
CN(C)c1ccc(CN2CCc3nc(N4CCN(c5ccccn5)CC4)ncc3C2)cc1	?	?	nt	i	?	nt
CCCCn1c(-c2ccoc2C)n[nH]c1=S	i	i	i	i	3.98µM	i
COc1cccc2c1cc([N+](=O)[O-])c1c(C(=O)O)cc3c(c12)OCO3	?	14µM	i	i	nt	i
Cc1c(C)n(O)c2ccc3nonc3c12	i	32µM	i	?	?	i
COc1ccc(OC)c(CN2CCN(C(=O)COc3cccc(C)c3)CC2)c1	i	i	i	i	7.1µM	?
Cc1ccc(-n2c(O)c(/C=C3/C(c4ccccc4)=Nc4ccccc43)c(=O)[nH]c2=O)cc1	?	12.6µM	i	?	35.5µM	i
CCCCC/C=C\C/C=C\C/C=C\C/C=C\CCCC(=O)N[C@H](C)CO	i	i	i	i	i	22µM!
CCOC(=O)c1ccc(NC(=O)CSc2nc3c(cc2C#N)N2CCC3CC2)cc1	?	?	nt	i	i	nt
Cc1nonc1OCCNc1ccc([N+](=O)[O-])c2cccnc12	?	7.08µM	i	i	i	i
C[C@H]1[C@@H](O)[C@@H](C)/C=C\C=CCC\C=C/C=C\C=C/C=C[C@@H](O[C@H]2O[C@@H](C)[C@@H](O)[C@@H](N)[C@@H]2O)C[C@@H]2O[C@@](O)(C[C@@H](O)[C@H]2C(=O)O)C[C@@H](O)[C@@H](O)CC[C@@H](O)C[C@@H](O)C[C@@H](O)CC(=O)O[C@H]1C	nt	nt	i	nt	i[21.5 µM]	i
Cc1cccc(-n2c(/C=C/c3ccc([N+](=O)[O-])o3)nc3ccccc3c2=O)c1	i	i	i	i	?	i
N[C@]1(C(=O)O)CC[C@@H](C(=O)O)C1 (racemic)	i	i	nt	i	?	56µM!
O=C(CNC(=O)OCc1ccccc1)Nc1ccc(Br)cc1C(=O)c1ccccc1Cl	i	i	i	i	i	28.2µM
CCCN1[C@H](C(=O)OC)C[C@@H]2CC[C@@H](O)C[C@@H]21	i	?	i	i	nt	i
Cn1c(O)c(/C=C/C=Nc2ccccc2)c(=O)n(C)c1=S	6.3µM[fluorescent]	?	i	?	45µM	i
CC(C)CCCC(C)C1CCC2C3=CC[C@@H]4CC(O)CC[C@@]4(C)C3CC[C@]21C (some centres not stated)	i	?	i	i	nt	i
